Source: PubChem BioAssay
HepG2 tox – qHTS for Inhibitors of TGF-b: Cytotox Counterscreen; HepG2 CAGA-GFP viability, ATP luminescence, 18 h; Potency, µM (doses to about 46.1 µM), for inactives: at the top dose activity change, negative = cytotoxicity, actives largely listed as cytotoxic; 410,000 tested, 0.76% active; further: potency means the concentration at half of the fitted maximal effect
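CellTiter-Glo luminescence gave cytotoxicity after 18 hours at 37 degrees C. The cells were HepG2 CAGA-GFP in 1% FBS DMEM, stimulated with 500 pg/mL TGF-beta after compound addition. %Activity was normalised to no-cell wells (complete cell-killing) and DMSO (no toxicity), and curves were fitted and classified.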
TDP1 inh – qHTS Assay for Inhibitors of Tyrosyl-DNA Phosphodiesterase (TDP1). Potency, µM (titrated, usually from 130 µM), without a hit: top-dose activity change, negative = inhibition, most hits filed as inhibitors. AID 485290, 2010. 350,000 tested, 0.28% active. recombinant TDP1, AlphaScreen DNA substrate cleavage; further: potency means the concentration at half of the fitted maximal effect; on the % scale 0 is the no-effect control and ±100 the full control effect; nearly all actives have a fitted effect of over 40% in size
Target sequence (Q9NUW8 whole entry, looked up): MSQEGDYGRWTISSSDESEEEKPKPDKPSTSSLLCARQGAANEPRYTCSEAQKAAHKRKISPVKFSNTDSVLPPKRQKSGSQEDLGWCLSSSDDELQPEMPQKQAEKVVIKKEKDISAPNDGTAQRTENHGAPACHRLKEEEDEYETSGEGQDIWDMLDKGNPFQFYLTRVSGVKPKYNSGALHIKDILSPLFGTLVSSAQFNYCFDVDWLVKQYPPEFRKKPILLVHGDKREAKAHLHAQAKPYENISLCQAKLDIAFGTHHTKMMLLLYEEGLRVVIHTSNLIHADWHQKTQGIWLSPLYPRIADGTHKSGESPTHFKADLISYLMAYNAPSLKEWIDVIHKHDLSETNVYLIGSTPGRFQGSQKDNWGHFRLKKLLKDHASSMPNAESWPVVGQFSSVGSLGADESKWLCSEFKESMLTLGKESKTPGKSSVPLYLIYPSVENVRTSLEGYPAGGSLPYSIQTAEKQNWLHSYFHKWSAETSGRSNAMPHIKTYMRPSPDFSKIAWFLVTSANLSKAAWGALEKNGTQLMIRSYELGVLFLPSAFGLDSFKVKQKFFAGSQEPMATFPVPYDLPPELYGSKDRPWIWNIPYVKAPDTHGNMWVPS
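Enzyme-compound mixtures sat 15 min at room temperature, followed by a 5 min reaction with 15 nM final substrate and 10 min with AlphaScreen beads. Recombinant human Tdp1 was used at 1 nM final.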
DT40 TDP1 CPT – qHTS for Inhibitors of human tyrosyl-DNA phosphodiesterase 1 (TDP1): qHTS in cells in presence of CPT; Potency, µM (series often up to 46.2 µM), for inactives: at the highest dose activity change, negative = growth inhibition, actives largely listed as inhibitors; chicken DT40 Tdp1-/-;hTDP1 cells + 20 nM CPT, ATP luminescence, 48 h; AID 686979, 2013; 420,000 tested, 12% active; further: potency means the concentration at half of the fitted maximal effect; on the % scale 0 is the no-effect control and ±100 the full control effect; nearly all actives have a fitted effect of over 55% in size
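Cell growth measured by CellTiter-Glo luminescence after a minimum 48 h, 37 C compound exposure with 20 nM CPT in Tdp1-knockout DT40 cells stably expressing hTDP1, seeded 400/well; qHTS titration format.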
TGFb SMAD3 inh – qHTS for Inhibitors of TGF-b. HepG2 CAGA-GFP TGF-b/SMAD3 reporter, GFP fluorescence, 18 h; TGF-beta stimulated, 500 pg/mL final. Potency, µM (top dose mostly 46.1 µM), for inactives: at the top dose activity, negative = inhibition, usual class: inhibitors. 410,000 tested, 1.2% active. AID 588855, 2011; further: potency means the concentration at half of the fitted maximal effect; on the % scale 0 is the no-effect control and ±100 the full control effect; nearly all actives have a fitted effect of over 65% in size
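HEPG2 CAGA-GFP reporter cells (1000/well, DMEM with 1% FBS) received compounds, then recombinant TGF-beta at 500 pg/mL final for 18 hours at 37 degrees C. Per-cell GFP summed per well was normalised to unstimulated and stimulated DMSO controls before curve fitting.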
IL1B secr inh – qHTS for Inhibitors of Inflammasome Signaling: IL-1-beta AlphaLISA Primary Screen | THP-1 LPS/ATP IL-1B secretion, AlphaLISA, 16 h; stronger effect = lower value | activity change, % at 57.5 µM | 360,000 tested, 4.7% active | AID 743279, 2014; in the data active means activity change below about -50%; inconclusive means mostly about -30% to -49%; further: on the % scale 0 is the no-effect control and ±100 the full control effect
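Secreted IL-1B measured by AlphaLISA bead assay after 16 h compound exposure of THP-1 cells; compounds (final up to 57.5 uM) added 1 h before LPS (250 ng/mL) and ATP (1.25 mM) stimulation; lower signal means less secretion.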
DT40 TDP1 no CPT – qHTS for Inhibitors of human tyrosyl-DNA phosphodiesterase 1 (TDP1): qHTS in cells in absence of CPT | AID 686978, 2013 | DT40 Tdp1-/- hTDP1 cells, no CPT, ATP luminescence, 48 h | 420,000 tested, 15% active | Potency, µM (highest dose often 46.2 µM), inactives show at the top dose activity change, negative = growth inhibition, usual class: inhibitors; further: potency means the concentration at half of the fitted maximal effect; on the % scale 0 is the no-effect control and ±100 the full control effect; nearly all actives have a fitted effect of over 55% in size
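Readout: luminescence from CellTiter-Glo after 30 min in the dark at RT. Cells: DT40 Tdp1-/- with stable hTDP1, 400/well. Exposure: compounds alone, ≥48 hr, 37 °C.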
An asterisk follows results filed as active; ? = inconclusive; / = no result shown; [ ] = remark or other dose. This is a sample that favours compounds with a hit; in the whole collection about 19% have one here. Unless noted, the call rests on the fitted dose curve; in most records, active means well fitted curve in the direction sought with a large enough effect; inconclusive means small, poorly fitted or top-dose-only effect, or another doubt; inactive means no such curve, though single readings can be large; an effect the other way counts as inactive or inconclusive.

SMILES	HepG2 tox	TDP1 inh	DT40 TDP1 CPT	TGFb SMAD3 inh	IL1B secr inh	DT40 TDP1 no CPT
O=C(Nc1ccc(Oc2ccccc2)cc1)c1csc([C@@H]2C[C@H](O)[C@@H](CO)O2)n1	-15.9%	/	?	-6.0%	63.6	?
O=C(c1cccn1-c1nnc(N2CCCC2)s1)N1CCN(c2ccc(Cl)cc2)CC1	-25.3%	2.6%	20.6µM*	?	/	23.1µM*
Cc1nccn1CC(=O)N/N=C/c1ccccc1O	-11.0%	?	?	-6.5%	119.9	20.6µM*
COc1cc(NC(C)=O)c2ncccc2c1Br	-10.0%	/	-16.6%	12.0%	-25.1	?
COc1cc(/C=N/OCC(=O)NC2CCCCC2C)ccc1OCc1ccc(Cl)cc1 (configuration not stated)	-42.1%	-3.4%	18.4µM*	?	?	18.4µM*
CC(=NNc1ccc2ccccc2n1)c1ccccc1O	-27.0%	/	?	?	-58.7*	?
CCCCCCCNC(=O)C1(CC2CC(c3cccc(Br)c3)=NO2)CCNCC1 (configuration not stated)	-113.0%	/	13µM*	?	-101.6*	16.4µM*
CCCOC(=O)c1c(NC(=O)c2cc3ccccc3c(=O)o2)sc2c1CCC(C)C2 (configuration not stated)	-20.8%	1.1%	10.5%	?	/	-10.7%
CC1CN(C(=O)c2ccccc2OCc2ccc(Cl)cc2Cl)CC(C)O1 (configuration not stated)	-26.8%	-4.6%	16.4µM*	-27.7%	-2.8	3.66µM*
CC(C)(C)n1ncc2c(=O)n(Cc3ccc(Cl)cc3F)cnc21	-32.2%	/	/	?	/	/
CN(c1ccc(OCC(=O)Nc2ccccc2C(=O)O)cc1)S(=O)(=O)c1ccc(Cl)cc1	-28.6%	-2.2%	-20.5%	-18.1%	3.2	-27.8%
Cc1ccccc1-c1nnc(CN2CCN(c3cccc(C)c3C)CC2)o1	-15.9%	-2.1%[12.3 µM]	-20.3%	?	/	-25.8%
COc1cccc(NC(=O)CSc2nc3ccccc3nc2N2CCCC2)c1	-23.9%	/	?	-1.3%	-15.1	?
Cc1nc(C)n(C(C)CNS(=O)(=O)c2ccc(C)c(C)c2)n1 (configuration not stated)	1.3%	6.3%	-0.3%	7.9%	-5.9	-0.7%
CC1CCC2(C1)N=C(Nc1nc3ccccc3o1)NC1=C2C(=O)CCC1 (configuration not stated)	/	1.1%	/	/	/	/
COc1ccccc1CNc1ncnc2c1cnn2-c1ccc(C)cc1	-20.2%	10.4%	-27.1%	32.4%	/	-12.3%
COc1ccc(NC(=O)C2(C)CCN2C(=O)Cc2ccccc2)cc1OC (configuration not stated)	1.6%	/	?	8.2%	4.4	?
CC(=O)c1c(C)[nH]c(C(=O)CSc2nnc(-c3ccccc3)o2)c1C	-29.9%	5.2%	16.4µM*	-30.1%	5.5	14.6µM*
COc1ccc(CN(C)C(=O)c2cc(-c3ccccc3)nc3ccc(C)cc23)c(OC)c1OC	-33.8%	3.4%	18.4µM*	-7.8%	-64.1*	16.4µM*
COC(=O)[C@]12CCCCC=C1N(Cc1ccco1)C(=O)[C@H](CC(=O)NCc1ccc(OC)c(OC)c1)C2	/	/	?	/	1.7	?
